According to PubChem BioAssay (NCI):
About 79,000 compounds went through this panel and 15% of them were active in at least one assay; those are over-represented in the sample as a whole. Unmarked numbers belong to inactive results. Calls of active or inactive are those of the source. Cut-off read from the data, not from the text of the source: active = growth inhibition above about 70%; inactive = the rest.

Legend:
[1] = NCI Yeast Anticancer Drug Screen. Data for the rad52 strain (AID 147);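 note: 0% = growth of vehicle-treated control cultures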; details: S. cerevisiae rad52 mutant growth inhibition, stronger effect = higher value
In short: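 Inhibition of yeast growth, referenced to vehicle controls, was the measured output for a strain with defective DNA damage repair.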

[2] = NCI Yeast Anticancer Drug Screen. Data for the wt1 strain (AID 149);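 note: 0% = growth of vehicle-treated wt1 cultures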; details: S. cerevisiae wt1 strain (SPY 50644) growth inhibition, stronger effect = higher value
In short: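 Using yeast strain wt1, compound-induced growth inhibition was determined against vehicle-treated cultures.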

[3] = NCI Yeast Anticancer Drug Screen. Data for the rad50EPP+ strain (AID 151);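 note: 0% = growth of vehicle-treated control cultures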; details: S. cerevisiae rad50 mutant strain, stronger effect = higher value
In short: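 Genetically defined yeast (rad50EPP+, DNA damage repair alteration) is grown with compound, and inhibition of growth is expressed relative to vehicle-treated controls.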

[4] = NCI Yeast Anticancer Drug Screen. Data for the rad50 strain (AID 155);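 note: 0% = growth of vehicle-only cultures of the same strain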; details: S. cerevisiae rad50 strain growth inhibition, stronger effect = higher value
In short: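 Relative growth inhibition (compound vs vehicle) was measured in yeast with a defined repair-gene alteration.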

[5] = NCI Yeast Anticancer Drug Screen. Data for the mec2-1 strain (AID 157); details: S. cerevisiae mec2-1 strain, stronger effect = higher value
In short: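 Each compound was tested on mec2-1 yeast, a strain altered in DNA damage repair or cell cycle control. Growth inhibition is reported relative to vehicle.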

[6] = NCI Yeast Anticancer Drug Screen. Data for the rad14 strain (AID 159);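 note: 0% = growth of vehicle-treated control cultures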; details: S. cerevisiae rad14 strain growth inhibition, stronger effect = higher value
In short: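 Screen for anticancer potential: a yeast strain altered in DNA damage repair is grown with compound, and reduced growth is quantified against vehicle controls.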

[7] = NCI Yeast Anticancer Drug Screen. Data for the sgs1 mgt1 strain (AID 161);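 note: 0% = growth of cultures given vehicle only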; details: S. cerevisiae sgs1 mgt1 strain, stronger effect = higher value
In short: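 Genetically altered yeast, compound exposure, growth inhibition relative to vehicle.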

[8] = NCI Yeast Anticancer Drug Screen. Data for the CLN2oe strain (AID 163);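 note: 0% = growth of vehicle-only control cultures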; details: S. cerevisiae CLN2oe strain, stronger effect = higher value
In short: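 First, the altered yeast strain was treated with each compound; second, its growth was measured; finally, inhibition was derived by comparison with vehicle controls.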

[9] = NCI Yeast Anticancer Drug Screen. Data for the cln2 rad14 strain (AID 165);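 note: 0% = growth equal to vehicle treated cultures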; details: S. cerevisiae cln2 rad14 strain, stronger effect = higher value
In short: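 Test compounds were added to cln2 rad14 yeast cultures; inhibition of growth was then determined by comparison with vehicle treatment.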

[10] = NCI Yeast Anticancer Drug Screen. Data for the bub3 strain (AID 167); details: S. cerevisiae bub3 mutant strain, stronger effect = higher value
In short: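 Screening used yeast with an engineered genetic alteration affecting cell cycle control. Compound-exposed cultures were compared with vehicle cultures, and reduced growth was taken as inhibition.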

[11] = NCI Yeast Anticancer Drug Screen. Data for the wt2 strain (AID 169);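 note: 0% = growth of vehicle-treated yeast cultures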; details: S. cerevisiae wt2 strain growth inhibition, stronger effect = higher value
In short: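 The panel's yeast strains carry defined changes in DNA repair or cell cycle genes. Each strain is grown with compound, and growth loss is scored relative to vehicle.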

[12] = NCI Yeast Anticancer Drug Screen. Data for the mlh1 strain (AID 171);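 note: 0% = growth of vehicle-treated control cultures of the same strain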; details: S. cerevisiae mlh1 strain growth inhibition, stronger effect = higher value
In short: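 Inhibition values reflect reduced yeast growth in the presence of compound, referenced to vehicle controls, using a strain chosen for its alteration in DNA repair or cell cycle control.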

[13] = NCI Yeast Anticancer Drug Screen. Data for the sgs1 strain (AID 173);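 note: 0% = growth of vehicle-only control cultures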; details: S. cerevisiae sgs1 mutant, stronger effect = higher value
In short: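 Vehicle-treated cultures served as reference for growth inhibition of a yeast strain altered in DNA damage repair or cell cycle control after compound exposure.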

[14] = NCI Yeast Anticancer Drug Screen. Data for the mlh1 rad18 strain (AID 175); details: S. cerevisiae mlh1 rad18 strain growth inhibition, stronger effect = higher value
In short: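 Inhibition values reflect reduced growth of mutant yeast versus vehicle-treated controls following compound exposure; the mutations affect DNA damage repair.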

[15] = at 5.0 µM (retest, dose inferred, filed as 0.5)
[16] = at 50.0 µM (retest, dose inferred, filed as 5.0)

Question: With CN=C(N)N/N=C(\C)c1ccc2oc3ccc(/C(C)=N/NC(N)=NC)cc3c2c1 as the compound, how does the growth inhibition ([1]; at 1.2 µM) read?
Answer: Its growth inhibition is 11%.

Question: What about the growth inhibition ([1]; at 3.7 µM) of the same compound?
Answer: Its growth inhibition is 28%.

Question: What about the growth inhibition ([1]; at 11.0 µM) of the same compound?
Answer: The growth inhibition was 88% (active).

Question: What about the growth inhibition ([1]; at 33.0 µM) of the same compound?
Answer: The growth inhibition was 98% (active).

Question: What about the growth inhibition ([1]; at 100.0 µM) of the same compound?
Answer: The growth inhibition was 98% (active).

Question: And the growth inhibition ([2]; at 1.2 µM)?
Answer: The growth inhibition was -8%.

Question: What about the growth inhibition ([2]; at 3.7 µM) of the same compound?
Answer: The growth inhibition was -21%.

Question: What about the growth inhibition ([2]; at 11.0 µM) of the same compound?
Answer: Its growth inhibition is 11%.

Question: And the growth inhibition ([2]; at 33.0 µM)?
Answer: The growth inhibition was 98% (active).

Question: And the growth inhibition ([2]; at 100.0 µM)?
Answer: The growth inhibition was 98% (active).

Question: What about the growth inhibition ([3]; at 1.2 µM) of the same compound?
Answer: The growth inhibition was -17%.

Question: And the growth inhibition ([3]; at 3.7 µM)?
Answer: The growth inhibition was 23%.

Question: And the growth inhibition ([3]; at 11.0 µM)?
Answer: Its growth inhibition is 70% (active).

Question: What about the growth inhibition ([3]; at 33.0 µM) of the same compound?
Answer: Its growth inhibition is 96% (active).

Question: And the growth inhibition ([3]; at 100.0 µM)?
Answer: Its growth inhibition is 98% (active).

Question: And the growth inhibition ([4]; at 1.2 µM)?
Answer: The growth inhibition was 34%.

Question: What about the growth inhibition ([4]; at 3.7 µM) of the same compound?
Answer: The growth inhibition was 64%.

Question: And the growth inhibition [4, 15]?
Answer: Its growth inhibition is 81% (active).

Question: And the growth inhibition ([4]; at 11.0 µM)?
Answer: The growth inhibition was 92% (active).

Question: What about the growth inhibition ([4]; at 33.0 µM) of the same compound?
Answer: Its growth inhibition is 98% (active).

Question: And the growth inhibition [4, 16]?
Answer: The growth inhibition was 98% (active).

Question: And the growth inhibition ([4]; at 50.0 µM)?
Answer: Its growth inhibition is 90% (active).

Question: What about the growth inhibition ([4]; at 100.0 µM) of the same compound?
Answer: The growth inhibition was 98% (active).

Question: And the growth inhibition ([5]; at 1.2 µM)?
Answer: The growth inhibition was -11%.

Question: And the growth inhibition ([5]; at 3.7 µM)?
Answer: Its growth inhibition is -9%.

Question: What about the growth inhibition [5, 15] of the same compound?
Answer: The growth inhibition was 15%.

Question: What about the growth inhibition ([5]; at 11.0 µM) of the same compound?
Answer: Its growth inhibition is 15%.

Question: What about the growth inhibition ([5]; at 33.0 µM) of the same compound?
Answer: The growth inhibition was 98% (active).

Question: And the growth inhibition [5, 16]?
Answer: Its growth inhibition is 99% (active).

Question: And the growth inhibition ([5]; at 50.0 µM)?
Answer: The growth inhibition was 93.6% (active).

Question: And the growth inhibition ([5]; at 100.0 µM)?
Answer: Its growth inhibition is 98% (active).

Question: And the growth inhibition ([6]; at 1.2 µM)?
Answer: The growth inhibition was 4%.

Question: What about the growth inhibition ([6]; at 3.7 µM) of the same compound?
Answer: The growth inhibition was -18%.

Question: What about the growth inhibition ([6]; at 11.0 µM) of the same compound?
Answer: Its growth inhibition is 43%.

Question: What about the growth inhibition ([6]; at 33.0 µM) of the same compound?
Answer: Its growth inhibition is 98% (active).

Question: What about the growth inhibition ([6]; at 100.0 µM) of the same compound?
Answer: The growth inhibition was 98% (active).

Question: And the growth inhibition [7, 15]?
Answer: The growth inhibition was 56%.

Question: And the growth inhibition [7, 16]?
Answer: The growth inhibition was 99% (active).

Question: What about the growth inhibition ([7]; at 50.0 µM) of the same compound?
Answer: The growth inhibition was 90.4% (active).

Question: And the growth inhibition ([8]; at 1.2 µM)?
Answer: The growth inhibition was -66%.

Question: And the growth inhibition ([8]; at 3.7 µM)?
Answer: Its growth inhibition is -74%.

Question: What about the growth inhibition ([8]; at 11.0 µM) of the same compound?
Answer: The growth inhibition was 20%.

Question: And the growth inhibition ([8]; at 33.0 µM)?
Answer: The growth inhibition was 97% (active).

Question: What about the growth inhibition ([8]; at 100.0 µM) of the same compound?
Answer: Its growth inhibition is 98% (active).

Question: What about the growth inhibition [9, 15] of the same compound?
Answer: The growth inhibition was 13%.

Question: And the growth inhibition [9, 16]?
Answer: Its growth inhibition is 98% (active).

Question: What about the growth inhibition ([9]; at 50.0 µM) of the same compound?
Answer: The growth inhibition was 91.8% (active).

Question: What about the growth inhibition ([10]; at 1.2 µM) of the same compound?
Answer: Its growth inhibition is -14%.

Question: And the growth inhibition ([10]; at 3.7 µM)?
Answer: Its growth inhibition is -24%.

Question: And the growth inhibition [10, 15]?
Answer: Its growth inhibition is 37%.

Question: And the growth inhibition ([10]; at 11.0 µM)?
Answer: The growth inhibition was 2%.

Question: And the growth inhibition ([10]; at 33.0 µM)?
Answer: Its growth inhibition is 97% (active).

Question: And the growth inhibition [10, 16]?
Answer: Its growth inhibition is 99% (active).

Question: And the growth inhibition ([10]; at 50.0 µM)?
Answer: Its growth inhibition is 89.2% (active).

Question: What about the growth inhibition ([10]; at 100.0 µM) of the same compound?
Answer: Its growth inhibition is 98% (active).

Question: And the growth inhibition ([11]; at 1.2 µM)?
Answer: The growth inhibition was -4%.

Question: And the growth inhibition ([11]; at 3.7 µM)?
Answer: Its growth inhibition is 2%.

Question: What about the growth inhibition ([11]; at 11.0 µM) of the same compound?
Answer: The growth inhibition was 95% (active).

Question: What about the growth inhibition ([11]; at 33.0 µM) of the same compound?
Answer: Its growth inhibition is 98% (active).

Question: What about the growth inhibition ([11]; at 100.0 µM) of the same compound?
Answer: The growth inhibition was 98% (active).

Question: What about the growth inhibition ([12]; at 1.2 µM) of the same compound?
Answer: Its growth inhibition is -23%.

Question: What about the growth inhibition ([12]; at 3.7 µM) of the same compound?
Answer: Its growth inhibition is -24%.

Question: What about the growth inhibition ([12]; at 11.0 µM) of the same compound?
Answer: The growth inhibition was 35%.

Question: And the growth inhibition ([12]; at 33.0 µM)?
Answer: The growth inhibition was 98% (active).

Question: What about the growth inhibition ([12]; at 100.0 µM) of the same compound?
Answer: Its growth inhibition is 98% (active).

Question: What about the growth inhibition ([13]; at 1.2 µM) of the same compound?
Answer: Its growth inhibition is -21%.

Question: What about the growth inhibition ([13]; at 3.7 µM) of the same compound?
Answer: The growth inhibition was -14%.

Question: And the growth inhibition ([13]; at 11.0 µM)?
Answer: Its growth inhibition is 37%.

Question: What about the growth inhibition ([13]; at 33.0 µM) of the same compound?
Answer: Its growth inhibition is 98% (active).

Question: And the growth inhibition ([13]; at 100.0 µM)?
Answer: Its growth inhibition is 98% (active).

Question: What about the growth inhibition [14, 15] of the same compound?
Answer: Its growth inhibition is 54%.

Question: What about the growth inhibition [14, 16] of the same compound?
Answer: The growth inhibition was 98% (active).

Question: What about the growth inhibition ([14]; at 50.0 µM) of the same compound?
Answer: Its growth inhibition is 87.5% (active).
